Laboratory results: paper PMC12136788
Numbering of substitutions follows the chain as printed. In all, about 24,000 sequences were measured (“enrichment r”: median about 0.99, highest 2% from about 3.7 on). Shown is part of a subset that was picked to be rich in the highest values.

T1: UNK ZnF1-3 (human, UniProt Q9C0B0 31-174)
T1 sequence: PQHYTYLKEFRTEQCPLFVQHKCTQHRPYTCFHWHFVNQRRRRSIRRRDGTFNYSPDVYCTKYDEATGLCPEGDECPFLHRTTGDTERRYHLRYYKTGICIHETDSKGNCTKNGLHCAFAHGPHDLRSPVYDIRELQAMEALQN

B1: chr7:148083511:148083512:+_ENSMUSG00000025487_ENSMUST00000026560|mus_mus|FALSE|FALSE (ssRNA)
RNA: GGGAGUUCUACAGUCCGACGAUCCAAAUCCAGCACUCGCGGCUGCACCCACGUCAUGUGAACCCGCUUGUCCACCUCGUCUAUGCUGCCUCUCACCAGCCCCACCGAGAGUGCCUUCAUCACCAGCAACUCCACCUUGUUGACCAACAGAGGAUUGAGCAUCA
B2: 104840732_104840852_1265_3pUTR_ENSMUSG00000021710_ENSMUST00000109315|mouse|control|control (ssRNA)
RNA: GGGAGUUCUACAGUCCGACGAUCGACCACCUCAAUGGGAAAGUACUCCUUGAGGGACUCCUGGUCCACAGAGUACUUGAGCUCCUCUGUCUGGGUCAUGUAGUAAUGGAGGUCCCAUGCGUUGAUCUUCCCGUCGUAUGCAAACAACAGAGGAUUGAGCAUCA
B3: chr15:63447868:63447869:-_ENSG00000185088_ENST00000411926|hu_hu|FALSE|FALSE (ssRNA)
RNA: GGGAGUUCUACAGUCCGACGAUCCCCUUCUGUGAGUCUGGCCUUUCCUCCUGUAGGCUGGCACAACACUGUUGAACAACCUACACAAAGAACCACUGUCUGAGCAUGGCUGAAAACCGUGGUGAUCUUGUAGCAACCUGGACACAACAGAGGAUUGAGCAUCA
B4: chr3:148479741:148479742:-_ENSMUSG00000028184_ENSMUST00000106128|mus_mus|motif|central (ssRNA)
RNA: GGGAGUUCUACAGUCCGACGAUCACAAUGCAGGCCUACAGAAAAACAAAACAAAACAAAAACAAAAACCGGUAGGGCCCGGUUUACAGACUCAGUUCACCAACUGCCGCAAGGAACAUGGCCGGGAGGGAGGGUCUCUUGUUUCAACAGAGGAUUGAGCAUCA
B5: chr2:175006660:175006661:-_ENSG00000138430_ENST00000344357|hu_mus|motif|central (ssRNA)
RNA: GGGAGUUCUACAGUCCGACGAUCUAGAAUGGGCCCAAUCAUCUCCUCGUCCUUCAGCUGGAGCUCCUCGUGAAUUAUCUCGGUGUCUCGGAUGGGAUCUACACUUCCUUCAACAUGCGUGAUAUCAUCGUCUUCAAAAGCACGCAACAGAGGAUUGAGCAUCA
B6: chr17:56552419:56552420:-_ENSMUSG00000013236_ENSMUST00000086828|mus_mus|mus_mus_mus_hu_False|38_88 (ssRNA)
RNA: GGGAGUUCUACAGUCCGACGAUCAAAAAAUACACUAUUUAAAAAAAAAAGAAAAAAACGGGAUACAGUUACACUGAGAGUUUUAAAAGAAAGCUGGAAAAAAAAUGCAGCCCAGUGUCCCCAGGCUGCAGAGCGGGGAGGAGCCAACAGAGGAUUGAGCAUCA
B7: chr17:56552419:56552420:-_ENSMUSG00000013236_ENSMUST00000086828|mus_mus|mus_mus_mus_hu_False|38_38 (ssRNA)
RNA: B6 RNA with A48U, A49G, G50A, A53U, A54G, A55U, A56C
B8: chr17:56552419:56552420:-_ENSMUSG00000013236_ENSMUST00000086828|mus_mus|mus_mus_mus_hu_False|1_38 (ssRNA)
RNA: B6 RNA with A48U, A49G, G50A, A53U, A54G, A55U, A56C, A138C, G139A, C143G
B9: chr17:56552419:56552420:-_ENSMUSG00000013236_ENSMUST00000086828|mus_mus|mus_mus_mus_hu_False|38_98 (ssRNA)
RNA: B6 RNA with U38A, U39A, A48U, A49G, G50A, A53U, A54G, A55U, A56C
B10: 154963464_154963584_1656_3pUTR_ENSMUSG00000042751_ENSMUST00000043313|mouse|control|control (ssRNA)
RNA: GGGAGUUCUACAGUCCGACGAUCCUGGUUGGCAGAGAACCCACUCAAUGCUACUGGUCAGACACACAGCAUCAAGACCACGAUCAUCUGAAACCAGGGACUCAAAUUCUGAGAAACCCUACUCUUCCCAGACUUAUGUACCAGCAACAGAGGAUUGAGCAUCA
B11: chr8:145151508:145151509:+_ENSG00000179091_ENST00000318911|hu_hu|FALSE|FALSE (ssRNA)
RNA: GGGAGUUCUACAGUCCGACGAUCACCUUCCCGCAGUGACACCCCGGUGGGUGGCUCGCAGUAGCCCGUGAGCAGGGAGAAGACGUAGUCCUCACCACCAUGCCUAGCUCGCACGAUGUAGCUGAGGUCAGGGGGCAAUGCUCCCAACAGAGGAUUGAGCAUCA
B12: 35238635_35241177_7885_CDS_ENSMUSG00000029104_ENSMUST00000080036|mouse|control|control (ssRNA)
RNA: GGGAGUUCUACAGUCCGACGAUCCUGGCCCAGCUUGUAGCUCAUGUUGCCUGGCUCCCGCUCUGGGUUGAUCUGCAGCAGCAGCUUGUCAUGGCUGAUAAGAGCACCUGUAGUAGCUGGUAACAGAGAAGGGACAGGAUCCCACAACAGAGGAUUGAGCAUCA
B13: chr8:13020401:13020402:+_ENSMUSG00000031442_ENSMUST00000123811|mus_hu|FALSE|FALSE (ssRNA)
RNA: GGGAGUUCUACAGUCCGACGAUCUGAUUCCGCACCCUGGAGGUCUGGCCAGUGACGGCUACAAGCCGCUGGGAGGGUAGCGUGAGGGGAAUGCAGCCACGCCUGCCUCCACUGUGCUGGGGCUGGGAACCGUGAGGCUGUGAGCAACAGAGGAUUGAGCAUCA
B14: chr9:4385736:4385737:+_ENSMUSG00000041124_ENSMUST00000047173|mus_hu|FALSE|FALSE (ssRNA)
RNA: GGGAGUUCUACAGUCCGACGAUCAUAUUUUGGGUUGGAAAAUUCUUUACUGAGUGUGGGGGGGUGUUGAGGAGGUAUGCAUUGCACAGUAGCAACCUUUUCCCCACCCCAGUUUUGACAACCCAACAUGUCUCCAGACAUCACCAACAGAGGAUUGAGCAUCA
B15: chr2:27535424:27535425:-_ENSG00000115204_ENST00000380044|hu_mus|FALSE|FALSE (ssRNA)
RNA: GGGAGUUCUACAGUCCGACGAUCUUUGGCCCAAUUGUCCUGGGCUGACAUUCCAUUGAGUAUCCCGACCAGUGGGAGAAAGCAGCCUAGGAAACAUGGGGCAAAGCCCCCCUGAUCUAACAACAUCUUCUUCAGUGCAUGCACCAACAGAGGAUUGAGCAUCA
B16: chr2:17897474:17897475:-_ENSG00000163029_ENST00000351948|hu_mus|FALSE|FALSE (ssRNA)
RNA: GGGAGUUCUACAGUCCGACGAUCUAUUGCUUCCAGAAGAGCUGGAACAUGAGGACCAAAUCUUUUUAGUCGAUCAGUUUUACUAUCUUUCAGUUCUUUCAAUUGUCUCUGAUUAUAGUUGAGUGCAUGUCUCACUUCUAUAUCCAACAGAGGAUUGAGCAUCA
B17: 8890394_8891644_3383_CDS_ENSG00000134313_ENST00000427284|human|control|control (ssRNA)
RNA: GGGAGUUCUACAGUCCGACGAUCACCCUCAUGUAGAGGGAGCGGGGGGUACGCCAGUCCUCCAAUACUGAUCUGCUCUCUGGCAGCACGAACAUCUGCAAUAAUUUCCCGUAGUUUGGGAUCUAGGUUUACAGUGCAUGGCAACAACAGAGGAUUGAGCAUCA
B18: chr4:2840174:2840175:+_ENSG00000087266_ENST00000503393|hu_hu|motif|central (ssRNA)
RNA: GGGAGUUCUACAGUCCGACGAUCGAACUACGAUACAGCCAAACAAUGGAAGUUUUUAGCAAUGAACAUGCACAAACGGUACGGCGCACAGCAACAUGAAUAAAUCUCACAGACAUAAUAACGAGCCAAAGAAGCCAGCUGCCACAACAGAGGAUUGAGCAUCA
B19: chr17:56552419:56552420:-_ENSMUSG00000013236_ENSMUST00000086828|mus_mus|mus_mus_mus_hu_False|28_38 (ssRNA)
RNA: GGGAGUUCUACAGUCCGACGAUCAAAAAAUACACUAUUUAAAAAAAAUGAAAUGUCACGGGAUACAGUUACACUGAGAGUUUUAAAAGAAAGCUGGAAAAAAAAUGUUGCCAAAAGUCCCCAGGCUGCAGAGCGGGGAGGAGCCAACAGAGGAUUGAGCAUCA
B20: chr17:56552419:56552420:-_ENSMUSG00000013236_ENSMUST00000086828|mus_mus|mus_mus_mus_hu_False|38_48 (ssRNA)
RNA: B19 RNA with G88A, G92A, C93U, U94A, G95A, U107C, U108A, A112C, A114G, A115U
B21: chr17:56552419:56552420:-_ENSMUSG00000013236_ENSMUST00000086828|mus_mus|mus_mus_mus_hu_False|18_38 (ssRNA)
RNA: GGGAGUUCUACAGUCCGACGAUCAAAAAAUACACUAUUUAAAAAAAAUGAAAUGUCACGGGAUACAGUUACACUGAGAGUUUUAAAAGAAAGCUGGAAAAAAAAUGCAGCCCAGUGGCAGGCAGGGGCAGAGCGGGGAGGAGCCAACAGAGGAUUGAGCAUCA
B22: chr17:56552419:56552420:-_ENSMUSG00000013236_ENSMUST00000086828|mus_mus|mus_mus_mus_hu_False|8_38 (ssRNA)
RNA: GGGAGUUCUACAGUCCGACGAUCAAAAAAUACACUAUUUAAAAAAAAUGAAAUGUCACGGGAUACAGUUACACUGAGAGUUUUAAAAGAAAGCUGGAAAAAAAAUGCAGCCCAGUGUCCCCAGGCUGAGUGCGGAAGAGGAGCCAACAGAGGAUUGAGCAUCA

Biological target: T1, UNK ZnF1-3
Experiment: nsRBNS (natural sequence RNA bind-n-seq); RBNS binding buffer (assumed for nsRBNS): 25 mM Tris pH 7.5, 150 mM KCl, 3 mM MgCl2, 0.01% Triton X-100, 500 ug/ml BSA, 20 U/ml SUPERase-In, 4 C; UNK is unkempt and MSI1 is Musashi-1; names of the RNAs are library labels; protein concentration not given here; high values mean tight binding

Binder	binding signal [enrichment R]
B1	0.937
B2	0.691
B3	0.955
B4	2.06
B5	0.77
B6	13.5
B7	5.93
B8	5.3
B9	7.57
B10	1.29
B11	1.01
B12	1.21
B13	1.36
B14	0.462
B15	0.82
B16	0.468
B17	0.796
B18	2.12
B19	5.83
B20	12.3
B21	5.96
B22	6.02
